Experimental findings from PubChem BioAssay (EPA / NIEHS) are described below.

Holding throughout (conditions): mRNA level, 48 h; actives raise or lower the signal
Read-out in one assay: HGF (gene 3082)
In words: LTEA_HepaRG_HGF: Life Technologies and Expression Analysis (LTEA) Assay for Hepatocyte Growth Facto (HGF) using HepaRG (AID 2283505). In short, it runs like this:
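Differentiated HepaRG cells in serum-free induction medium exposed 48 h in duplicate, 8 half-log concentrations from 100 uM in 0.5% DMSO. HGF mRNA by qRT-PCR, normalised to ACTB, GAPDH, POLR2A; bidirectional fitting.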

Read-out in assay [1]: Insulin Like Growth Factor 1 (IGF1), IGF1 (gene 3479)
In words: LTEA_HepaRG_IGF1: Life Technologies and Expression Analysis (LTEA) Assay for Insulin Like Growth Factor 1 (IGF1) using HepaRG (AID 2283506). The method, boiled down:
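qRT-PCR readout of IGF1 mRNA, normalized to three housekeeping genes, after 48 h chemical exposure of HepaRG cells. Concentrations: 8-point half-log series, top 100 uM, 0.5% DMSO vehicle. Gain or loss fitted against DMSO baseline.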

Read-out in assay [2]: Intercellular Adhesion Molecule 1 (ICAM1), ICAM1 (gene 3383)
In words: LTEA_HepaRG_ICAM1: Life Technologies and Expression Analysis (LTEA) Assay for Intercellular Adhesion Molecule 1 (ICAM1) using HepaRG (AID 2283507). In short, it runs like this: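 Differentiated human HepaRG cells in serum-free induction medium exposed 48 h in duplicate to 8 half-log concentrations (top 100 uM, 0.5% DMSO). ICAM1 mRNA quantified by TaqMan qRT-PCR, normalized to ACTB, GAPDH and POLR2A; bidirectional fitting versus DMSO.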

Read-out in assay [3]: Interleukin 6 (IL6), IL6 (gene 3569)
In words: LTEA_HepaRG_IL6: Life Technologies and Expression Analysis (LTEA) Assay for Interleukin 6 (IL6) using HepaRG (AID 2283509). In short, it runs like this:
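qRT-PCR read-out of IL6 transcript, normalized to three housekeeping genes, after 48 h chemical exposure of HepaRG cells; 8-point half-log series, top 100 uM, 0.5% DMSO vehicle. Bidirectional curve fitting against DMSO baseline.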

Read-out in assay [4]: Interleukin 6 Receptor (IL6R), IL6R (gene 3570)
Briefly: LTEA_HepaRG_IL6R: Life Technologies and Expression Analysis (LTEA) Assay for Interleukin 6 Receptor (IL6R) using HepaRG (AID 2283510). In short, it runs like this: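 HepaRG, 48 h exposure, 8-pt half-log series, top 100 uM, 0.5% DMSO vehicle, duplicates. Read-out: TaqMan qRT-PCR of IL6R transcript, housekeeping-gene normalized. Gain or loss fitted relative to DMSO baseline.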

Read-out in assay [5]: Keratin 19 (KRT19), KRT19 (gene 3880)
In words: LTEA_HepaRG_KRT19: Life Technologies and Expression Analysis (LTEA) Assay for Keratin 19 (KRT19) using HepaRG (AID 2283512). In short, it runs like this: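 Differentiated HepaRG cells in serum-free induction medium, exposed 48 h in duplicate to 8 half-log concentrations up to 100 uM in 0.5% DMSO. KRT19 mRNA by qRT-PCR, normalized to ACTB, GAPDH, POLR2A; bidirectional fit vs DMSO.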

Read-out in assay [6]: JUN Transcription Factor, JUN (gene 3725)
Briefly: LTEA_HepaRG_JUN: Life Technologies and Expression Analysis (LTEA) Assay for JUN Transcription Factor using HepaRG (AID 2283513). The method, boiled down: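 HepaRG, 48 h exposure, 8-pt half-log series top 100 uM, 0.5% DMSO, duplicate. JUN mRNA by qRT-PCR (Fluidigm), housekeeping-normalized (ACTB/GAPDH/POLR2A); bidirectional curve fit vs DMSO baseline.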

Read-out in assay [7]: Lipase C (LIPC), LIPC (gene 3990)
In words: LTEA_HepaRG_LIPC: Life Technologies and Expression Analysis (LTEA) Assay for Lipase C (LIPC) using HepaRG (AID 2283514). The method, boiled down:
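HepaRG, 48 h exposure, 8-pt half-log series from 100 uM in 0.5% DMSO, duplicates. Readout: LIPC mRNA by Fluidigm qRT-PCR, housekeeping-normalized (ACTB/GAPDH/POLR2A). Gain or loss fitted bidirectionally against DMSO baseline.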

Read-out in assay [8]: Lipoprotein lipase (LPL), LPL (gene 4023)
In words: LTEA_HepaRG_LPL: Life Technologies and Expression Analysis (LTEA) Assay for Lipoprotein lipase (LPL) using HepaRG (AID 2283515). In short, it runs like this:
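HepaRG, 48 h exposure, 8-pt half-log dilutions from 100 uM, 0.5% DMSO vehicle, duplicates; qRT-PCR (Fluidigm array) of LPL mRNA vs housekeeping genes; bidirectional curve fit relative to DMSO baseline.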

Read-out in assay [9]: MicroRNA 122 (MIR122), gene 406906
Briefly: LTEA_HepaRG_MIR122: Life Technologies and Expression Analysis (LTEA) Assay for MicroRNA 122 (MIR122) using HepaRG (AID 2283516). Note: the transcript read is the microRNA miR-122. The method, boiled down: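 qRT-PCR read-out (TaqMan, Fluidigm array), normalized to three housekeeping genes; HepaRG cells dosed 48 h at 8 concentrations up to 100 uM in 0.5% DMSO, duplicate; gain or loss fitted against DMSO baseline.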

Read-out in assay [10]: matrix metalloproteinase-10 (MMP10), MMP10 (gene 4319)
Briefly: LTEA_HepaRG_MMP10: Life Technologies and Expression Analysis (LTEA) Assay for matrix metalloproteinase-10 (MMP10) using HepaRG (AID 2283517). In short, it runs like this: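 Transcript levels come from Fluidigm qRT-PCR normalized to three housekeeping genes, with curves fitted bidirectionally against 0.5% DMSO. Human HepaRG cells were dosed for 48 hours at concentrations up to 100 uM.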

Read-out in a further assay: MYC, MYC (gene 4609)
Briefly: LTEA_HepaRG_MYC: Life Technologies and Expression Analysis (LTEA) Assay for MYC using HepaRG (AID 2283518). The method, boiled down:
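Differentiated HepaRG cells exposed 48 h in serum-free induction medium to 8 concentrations (top 100 uM, half-log steps; 0.5% DMSO), duplicate. MYC mRNA measured by Fluidigm qRT-PCR, normalized to ACTB, GAPDH, POLR2A; bidirectional fit versus DMSO.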

Read-out in assay [11]: matrix metalloproteinase-3 (MMP3), MMP3 (gene 4314)
In words: LTEA_HepaRG_MMP3: Life Technologies and Expression Analysis (LTEA) Assay for matrix metalloproteinase-3 (MMP3) using HepaRG (AID 2283519). In short, it runs like this:
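qRT-PCR read-out of MMP3 mRNA (normalised to three housekeeping genes) in HepaRG liver cells after 48 h chemical exposure; 8-point half-log series, top 100 uM, 0.5% DMSO vehicle. Bidirectional curve fitting against DMSO baseline.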

Read-out in assay [12]: Paternally Expressed 10 (PEG10), PEG10 (gene 23089)
In words: LTEA_HepaRG_PEG10: Life Technologies and Expression Analysis (LTEA) Assay for Paternally Expressed 10 (PEG10) using HepaRG (AID 2283520).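 For AC50: PEG10 transcript by qRT-PCR normalised to ACTB GAPDH and POLR2A.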 In short, it runs like this: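 qRT-PCR read-out: PEG10 mRNA normalised to three housekeeping genes, fitted bidirectionally against 0.5% DMSO vehicle. HepaRG cells received test chemicals for 48 h in serum-free induction medium, 8 points, top 100 uM, half-log steps.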

Read-out in assay [13]: Protein phosphatase 2A (PPP2R4), PTPA (gene 5524)
Briefly: LTEA_HepaRG_PPP2R4: Life Technologies and Expression Analysis (LTEA) Assay for Protein phosphatase 2A (PPP2R4) using HepaRG (AID 2283522). In short, it runs like this: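 HepaRG, 48 h exposure, 8-pt half-log series from 100 uM, 0.5% DMSO vehicle, duplicates. Readout: PPP2R4 mRNA, Fluidigm qRT-PCR, housekeeping-normalized. Bidirectional curve fit vs DMSO baseline.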

Read-out in assay [14]: Phosphatase and tensin (PTEN), PTEN (gene 5728)
In words: LTEA_HepaRG_PTEN: Life Technologies and Expression Analysis (LTEA) Assay for Phosphatase and tensin (PTEN) using HepaRG (AID 2283523). In short, it runs like this:
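HepaRG, 48 h exposure, 8-pt half-log series from 100 uM top, 0.5% DMSO vehicle, duplicates. Readout: Fluidigm qRT-PCR of PTEN transcript; housekeeping normalization (ACTB, GAPDH, POLR2A). Gain or loss fitted relative to DMSO baseline.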

Read-out in assay [15]: solute carrier (SLC22A1), SLC22A1 (gene 6580)
In words: LTEA_HepaRG_SLC22A1: Life Technologies and Expression Analysis (LTEA) Assay for solute carrier (SLC22A1) using HepaRG (AID 2283524). The method, boiled down: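 qRT-PCR readout (TaqMan, Fluidigm arrays) of SLC22A1 transcript, normalized to three housekeeping genes; bidirectional curve fit relative to 0.5% DMSO vehicle. Differentiated human HepaRG cells, 48 h chemical exposure, top concentration 100 uM, half-log steps, eight points.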

Read-out in assay [16]: Nuclear factor NF-kappa-B p105 subunit (Homo sapiens) (UniProt P19838)
Briefly: LTEA_HepaRG_NFKB1: Life Technologies and Expression Analysis (LTEA) Assay for Nuclear Factor Kappa B Subunit 1 (NFKB1) using HepaRG (AID 2283521).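 Note: TaqMan qRT-PCR transcript normalised to ACTB GAPDH and POLR2A housekeeping genes.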 In short, it runs like this:
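Differentiated human HepaRG cells were exposed for 48 h in serum-free induction medium to eight concentrations (top 100 uM, half-log steps, 0.5% DMSO), in duplicate. NFKB1 mRNA was measured by TaqMan qRT-PCR, normalized to ACTB/GAPDH/POLR2A, and fitted bidirectionally against DMSO.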

Activity calls are given as the source filed them. Rule for the calls: active = hit-call score of the fitted dose curve at least 0.9, where 1 is the maximum; inactive = score below 0.9.

Nuclear factor NF-kappa-B p105 subunit (Homo sapiens), sequence (P19838 whole entry, looked up): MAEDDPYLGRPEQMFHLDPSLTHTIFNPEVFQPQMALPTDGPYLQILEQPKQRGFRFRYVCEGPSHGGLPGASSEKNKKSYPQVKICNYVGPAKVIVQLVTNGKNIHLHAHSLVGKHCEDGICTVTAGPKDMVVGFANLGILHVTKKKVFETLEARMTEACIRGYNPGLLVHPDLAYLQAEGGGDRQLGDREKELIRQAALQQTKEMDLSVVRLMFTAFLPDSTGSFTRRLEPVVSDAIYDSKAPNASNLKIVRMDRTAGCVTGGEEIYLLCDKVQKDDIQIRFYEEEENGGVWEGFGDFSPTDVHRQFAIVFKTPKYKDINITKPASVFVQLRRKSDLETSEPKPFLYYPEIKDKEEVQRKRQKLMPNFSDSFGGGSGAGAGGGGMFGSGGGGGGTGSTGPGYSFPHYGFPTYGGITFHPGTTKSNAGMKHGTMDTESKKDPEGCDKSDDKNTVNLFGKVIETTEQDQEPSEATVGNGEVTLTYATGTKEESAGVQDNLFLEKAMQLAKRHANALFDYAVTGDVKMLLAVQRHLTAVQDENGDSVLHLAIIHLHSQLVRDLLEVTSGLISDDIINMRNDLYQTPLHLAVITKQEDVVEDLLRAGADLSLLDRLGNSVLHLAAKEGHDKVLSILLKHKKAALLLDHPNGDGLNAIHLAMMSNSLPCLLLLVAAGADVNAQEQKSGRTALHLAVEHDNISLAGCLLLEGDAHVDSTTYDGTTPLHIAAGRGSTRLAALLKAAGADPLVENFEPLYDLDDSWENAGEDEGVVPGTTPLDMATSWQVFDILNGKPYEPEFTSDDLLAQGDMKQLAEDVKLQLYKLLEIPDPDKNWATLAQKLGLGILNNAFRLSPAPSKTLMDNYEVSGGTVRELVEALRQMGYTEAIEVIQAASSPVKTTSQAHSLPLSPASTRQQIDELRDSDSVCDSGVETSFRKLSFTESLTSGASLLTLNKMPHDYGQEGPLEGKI

For `CCOP(=S)(OCC)SCSC(C)(C)C`, the call (with HGF (gene 3082); in assay [1]; in assay [2]; in [3]; in assay [4]; in assay [5]) was inactive. Further, the outcome in assay [6] is “inactive”; in assay [7], “inactive”; in assay [8] it was “inactive”; in assay [9], “inactive”; in [10], “inactive”; with MYC, MYC (gene 4609) it was “inactive”. Also, the call in assay [11], in assay [13], in assay [14] and in assay [15] was inactive. Moreover, the concentration at half-maximal activity (AC50) (commonly the concentration at which the activity in the assay is half-maximal) in assay [12] was 50000 nM (active).
As to `Oc1ccc(Cl)cc1Cl`, the result (with HGF (gene 3082); in assay [1]; in [2]; in [3]; in [4]; in assay [5]) was inactive. The outcome in [7] was “inactive”; in assay [8], “inactive”; in [9] it was “inactive”; in assay [10], “inactive”; in the assay with MYC, MYC (gene 4609), “inactive”; in assay [11], “inactive”. The result in assay [12], in [13], in [14] and in assay [15] was inactive.
For the compound `CC(C)(O)C(=O)Nc1ccc([N+](=O)[O-])c(C(F)(F)F)c1`, the AC50 was 29.1 nM (active) with HGF (gene 3082); 44.3 nM (active) in assay [1]; 40.2 nM (active) in [2]; 39.9 nM (active) in assay [7]; 30.8 nM (active) with MYC, MYC (gene 4609); 29.8 nM (active) in assay [11]. For the same compound, the AC50 in [12] was 25000 nM (active); in assay [13] it was 22.6 nM (active). In addition, the compound was classed as inactive in assay [3], in assay [4], in assay [5], in [8], in assay [9] and in assay [10]. Besides, the outcome in [14] and in assay [15] was inactive.
Take `CCC(C)c1cc([N+](=O)[O-])cc([N+](=O)[O-])c1O` (stereo unspecified): the AC50 is 2870 nM (active) in the assay with HGF (gene 3082); 1240 nM (active) in [1]; 4950 nM (active) in [3]; 2530 nM (active) in [5]; 1830 nM (active) in assay [7]; 758 nM (active) in assay [8]. For the same compound, the half-maximal activity concentration (AC50) in [9] is 2730 nM (active); in assay [10] it was 3930 nM (active); with MYC, MYC (gene 4609) it was 9270 nM (active); in [11], 2230 nM (active); in [12], 1260 nM (active); in [13], 1250 nM (active). In addition, the AC50 in assay [14] is 5410 nM (active); in [15], 1740 nM (active). Also, the outcome in assay [2], in assay [4] and in assay [16] was inactive.
